The source made the active and inactive calls. The calls were made as follows: active = hit-call score of the fitted dose curve at least 0.9, where 1 is the maximum; inactive = score below 0.9.
Assays:
[1] = read-out: Thrombomodulin, THBD (gene 7056); experiment: BSK_CASM3C_Thrombomodulin: BioMAP Diversity Plus: CASM3C Assay for Thrombomodulin Biomarker Activity (AID 2283051); details: primary human coronary artery smooth muscle cells; actives raise or lower the signal;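 also: thrombomodulin protein level measured by ELISA 24 h after dosing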
[2] = read-out: Tissue Factor, F3 (gene 2152); experiment: BSK_CASM3C_TissueFactor: BioMAP Diversity Plus: CASM3C Assay for Tissue Factor Biomarker Activity (AID 2283052); details: primary human coronary artery smooth muscle cells; actives raise or lower the signal;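 also: cell surface tissue factor protein level read by ELISA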
[3] = read-out: Interferon-gamma inducible Protein 10 (IP10), CXCL10 (gene 3627); experiment: BSK_hDFCGF_IP10: BioMAP Diversity Plus: hDFCGF Assay for Interferon-gamma inducible Protein 10 (IP10) Biomarker Activity (AID 2283053); details: primary human foreskin fibroblasts; actives raise or lower the signal
Summary of the method: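 Primary human foreskin fibroblasts exposed to chemicals for 24 h. IP-10 measured by ELISA; changes fitted bidirectionally against DMSO baseline.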

[4] = read-out: Urokinase-type plasminogen activator receptor (uPAR), PLAUR (gene 5329); experiment: BSK_CASM3C_uPAR: BioMAP Diversity Plus: CASM3C Assay for Urokinase-type plasminogen activator receptor (uPAR) Biomarker Activity (AID 2283054); details: primary human coronary artery smooth muscle cells; actives raise or lower the signal;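 also: cell-surface uPAR protein level quantified by ELISA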
[5] = read-out: Vascular cell adhesion molecule 1 (VCAM1), VCAM1 (gene 7412); experiment: BSK_CASM3C_VCAM1: BioMAP Diversity Plus: CASM3C Assay for Vascular cell adhesion molecule 1 (VCAM1) Biomarker Activity (AID 2283055); details: primary human coronary artery smooth muscle cells; actives raise or lower the signal;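 also: VCAM-1 protein level quantified by ELISA on the cells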
[6] = read-out: Collagen III, COL3A1 (gene 1281); experiment: BSK_hDFCGF_CollagenIII: BioMAP Diversity Plus: hDFCGF Assay for Collagen III Biomarker Activity (AID 2283056); details: primary human foreskin fibroblasts; actives raise or lower the signal
Summary of the method: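 Human foreskin primary fibroblasts were exposed to test chemicals for 24 h, after which collagen III was quantified by ELISA. Activity was fitted bidirectionally against DMSO as negative control and baseline.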

[7] = read-out: Epidermal growth factor receptor (EGFR), EGFR (gene 1956); experiment: BSK_hDFCGF_EGFR: BioMAP Diversity Plus: hDFCGF Assay for Epidermal growth factor receptor (EGFR) Biomarker Activity (AID 2283057); details: primary human foreskin fibroblasts; actives raise or lower the signal
Summary of the method: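 Primary human foreskin fibroblasts (hDFCGF system), sampled 24 h after dosing; EGFR quantified by ELISA. Bidirectional fit relative to DMSO baseline; SRB total-protein staining in parallel cultures for cytotoxicity.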

[8] = read-out: Interleukin-8 (IL8), CXCL8 (gene 3576); experiment: BSK_hDFCGF_IL8: BioMAP Diversity Plus: hDFCGF Assay for Interleukin-8 (IL8) Biomarker Activity (AID 2283058); details: primary human foreskin fibroblasts; actives raise or lower the signal
Summary of the method: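 hDFCGF human dermal fibroblasts; 24 h chemical exposure; IL-8 by ELISA; bidirectional curve fit vs DMSO baseline; gain or loss of signal scored.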

[9] = BSK_hDFCGF_Proliferation: Cell Proliferation Assessment in the BioMAP Diversity Plus: hDFCGF Assay (AID 2283059); details: primary human foreskin fibroblasts;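 also: curves fitted for both rise and fall of signal versus DMSO baseline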
Summary of the method: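 Primary human foreskin fibroblasts, sub-confluent; […]; 10% TCA fix, 0.1% SRB stain, A560 total protein. Gain/loss fitted bidirectionally vs DMSO control.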

[10] = read-out: Macrophage colony-stimulating factor (MCSF), CSF1 (gene 1435); experiment: BSK_hDFCGF_MCSF: BioMAP Diversity Plus: hDFCGF Assay for Macrophage colony-stimulating factor (MCSF) Biomarker Activity (AID 2283060); details: primary human foreskin fibroblasts; actives raise or lower the signal
Summary of the method: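 Human foreskin primary fibroblasts were treated with test chemical for 24 h, and M-CSF was then measured by ELISA. Data were fitted bidirectionally against DMSO as the negative control and activity baseline.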

[11] = BSK_hDFCGF_SRB: Viability Assessment in the BioMAP Diversity Plus: hDFCGF Assay (AID 2283061); details: primary human foreskin fibroblasts;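 also: cells exposed to compound for 24 h before the read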
Summary of the method: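 Human foreskin primary fibroblasts were treated with compound and assessed 24 h after dosing. Total protein was measured by sulforhodamine B staining (0.1% SRB after 10% TCA fixation, 560 nm read) as a cytotoxicity marker, with bidirectional fitting against DMSO baseline.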

[12] = read-out: TIMP metallopeptidase inhibitor 1 (TIMP1), TIMP1 (gene 7076); experiment: BSK_hDFCGF_TIMP1: BioMAP Diversity Plus: hDFCGF Assay for TIMP metallopeptidase inhibitor 1 (TIMP1) Biomarker Activity (AID 2283062); details: primary human foreskin fibroblasts; actives raise or lower the signal
Summary of the method: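 Primary human foreskin fibroblasts in the hDFCGF system were dosed with compound for 24 h, then TIMP-1 was measured by ELISA. Activity was fitted bidirectionally relative to DMSO control; parallel SRB staining assessed cytotoxicity.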

[13] = read-out: Monokine induced gamma interferon (MIG), CXCL9 (gene 4283); experiment: BSK_hDFCGF_MIG: BioMAP Diversity Plus: hDFCGF Assay for Monokine induced gamma interferon (MIG) Biomarker Activity (AID 2283063); details: primary human foreskin fibroblasts; actives raise or lower the signal
Summary of the method: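 ELISA read-out of MIG from primary human dermal fibroblasts 24 h post-dosing. Gain or loss of signal fitted bidirectionally, DMSO as baseline.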

[14] = read-out: Matrix Metallopeptidase 1 (MMP1), MMP1 (gene 4312); experiment: BSK_hDFCGF_MMP1: BioMAP Diversity Plus: hDFCGF Assay for Matrix Metallopeptidase 1 (MMP1) Biomarker Activity (AID 2283064); details: primary human foreskin fibroblasts; actives raise or lower the signal
Summary of the method: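 Primary human foreskin fibroblasts exposed to chemicals for 24 h; MMP1 measured by ELISA. Cytotoxicity tracked by SRB staining in parallel cultures; bidirectional fit relative to DMSO.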

[15] = read-out: Vascular cell adhesion molecule 1 (VCAM1), VCAM1 (gene 7412); experiment: BSK_hDFCGF_VCAM1: BioMAP Diversity Plus: hDFCGF Assay for Vascular cell adhesion molecule 1 (VCAM1) Biomarker Activity (AID 2283065); details: primary human foreskin fibroblasts; actives raise or lower the signal
Summary of the method: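 Primary human foreskin fibroblasts (hDFCGF system) were dosed with chemical and VCAM-1 was measured by ELISA 24 h later. Bidirectional curve fitting used DMSO as negative control and activity baseline.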

[16] = read-out: Plasminogen activator inhibitor-1 (PAI1), SERPINE1 (gene 5054); experiment: BSK_hDFCGF_PAI1: BioMAP Diversity Plus: hDFCGF Assay for Plasminogen activator inhibitor-1 (PAI1) Biomarker Activity (AID 2283066); details: primary human foreskin fibroblasts; actives raise or lower the signal
Summary of the method: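 Human foreskin fibroblast primary cells, 24 h chemical exposure; PAI-1 measured by ELISA. Bidirectional fitting relative to DMSO; parallel cultures stained with SRB for total protein to flag overt cytotoxicity.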

[17] = read-out: Intercellular Adhesion Molecule 1 (ICAM1), ICAM1 (gene 3383); experiment: BSK_KF3CT_ICAM1: BioMAP Diversity Plus: KF3CT Assay for Intercellular Adhesion Molecule 1 (ICAM1) Biomarker Activity (AID 2283067); details: primary human keratinocytes with fibroblasts; actives raise or lower the signal
Summary of the method: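 Human keratinocyte plus foreskin fibroblast primary co-culture was exposed to chemical for 24 h. ICAM-1 was then quantified by ELISA, and the data were fit bidirectionally against DMSO as the negative control and baseline.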

[18] = read-out: Interferon-gamma inducible Protein 10 (IP10), CXCL10 (gene 3627); experiment: BSK_KF3CT_IP10: BioMAP Diversity Plus: KF3CT Assay for Interferon-gamma inducible Protein 10 (IP10) Biomarker Activity (AID 2283068); details: primary human keratinocytes with fibroblasts; actives raise or lower the signal
Summary of the method: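 In a primary skin co-culture of keratinocytes and fibroblasts, IP-10 is quantified by ELISA at 24 h after dosing. SRB staining of parallel wells monitors overt toxicity. Curves are fitted both directions against DMSO.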

[19] = BSK_KF3CT_SRB: Viability Assessment in the BioMAP Diversity Plus: KF3CT Assay (AID 2283069); details: primary human keratinocytes with fibroblasts;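 also: fitted for both signal gain and loss against DMSO baseline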
Summary of the method: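 Human keratinocyte and foreskin fibroblast co-culture exposed to chemical for 24 h. Total protein measured in parallel cultures by 0.1% sulforhodamine B staining after 10% TCA fixation, read at 560 nm; bidirectional fit relative to DMSO.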

[20] = read-out: Interleukin-1 alpha (IL1a), IL1A (gene 3552); experiment: BSK_KF3CT_IL1a: BioMAP Diversity Plus: KF3CT Assay for Interleukin-1 alpha (IL1a) Biomarker Activity (AID 2283070); details: primary human keratinocytes with fibroblasts; actives raise or lower the signal
Summary of the method: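 Primary human keratinocyte plus foreskin fibroblast co-culture, dosed and measured at 24 h in 96-well plates. IL-1a level quantified by ELISA; bidirectional fit relative to DMSO.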

Measured: AC50

Cc1cc(C)nc(Nc2ccccc2)n1
inactive: all assays above

COc1cc(OC)nc(NC(=O)NS(=O)(=O)c2ncccc2OCC(F)(F)F)n1
inactive: all assays above

CCNC(=O)NC(=O)C(C#N)=NOC
active: [1] 15.9 µM
inactive: all other assays above

CCNP(=S)(OC)O/C(C)=C/C(=O)OC(C)C (stereo not given)
active: [18] 0.148 µM
inactive: all other assays above

C=CCOC(=O)C(C)(C)OC(=O)c1cc(-n2c(=O)cc(C(F)(F)F)n(C)c2=O)ccc1Cl
active: [3] 1.2 µM | [4] 984 nM | [7] 980 nM | [10] 1.88 µM | [12] 30.3 µM | [14] 3.97 µM | [16] 3.51 µM | [18] 6.34 µM
inactive: all other assays above

CC1(C)C(C(=O)OC(C#N)c2cccc(Oc3ccccc3)c2)C1(C)C (stereo not given)
active: [1] 16 µM | [9] 8.2 µM | [14] 3.02 µM
inactive: all other assays above

— PubChem BioAssay (EPA / NIEHS)
